HER2 expr 66K: inhibitors of Her2 protein expression, primary screen, SKBR-3 cells, AlphaScreen, 66K library; Receptor tyrosine-protein kinase erbB-2 (Homo sapiens), P04626; hit rate 0.69% among 65,000; HER2 level % of control, % at 10 µM; AID 645, 2007; SKBR-3 HER2 protein level, 18-24 h; stronger effect = lower value;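 active means HER2 level under 5% of the carrier-only control; inconclusive means no clear call, values can overlap the other calls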;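 further: 100% = DMSO carrier and 0% = 500 nM PU-H71 HSP90 inhibitor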
Cav3 T inh: Cav3.2 calcium influx blockers – cell-based, Fluo-4 calcium fluorescence, FDSS, MLSMR library, primary screen; Cav3.2-expressing cells; stronger effect = lower value; B-score at 10 µM; hit rate 4% among 100,000; AID 449739, 2010;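 active means single-dose well whose peak fluorescence ratio is a statistical outlier from its plate by either plate-standardised score or position-corrected B-score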
M1 agonist: M1 muscarinic receptor agonists, primary screen, CHO-M1 cells, Fluo-4 calcium, agonist mode. Muscarinic acetylcholine receptor M1. Fluo-4 calcium fluorescence; stronger effect = higher value. B-score at 10 µM. hit rate 3% among 64,000;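 active means fluorescence rise, raw or as B-score row- and column-corrected plate score, outside the 99.7% band of its plate's samples, either direction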
PLAP activator: PLAP enzyme activators, biochemical, luminescence, HTS | Alkaline phosphatase, placental type (Homo sapiens), P05187 | purified PLAP enzyme, luminescent substrate read-out; stronger effect = higher value | activation fold at 20 µM | hit rate 1.2% among 96,000 | AID 696, 2007; in the data active means activation fold above about 2
M1 antag: antagonists of rat M1 muscarinic receptor; Muscarinic acetylcholine receptor M1 (Rattus norvegicus), P08482; CHO-M1 cells, Fluo-4 calcium, ACh EC80 antagonist mode; stronger effect = lower value; B-score at 10 µM; hit rate 3.4% among 64,000;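 active means calcium fluorescence response, raw or row-and-column corrected B-score, differing from the plate sample mean either way at a set confidence level, mostly lower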
M1 agonist conf: rat M1 muscarinic receptor agonists, confirmation, CHO-M1 cells, Fluo-4 calcium, duplicate retest; shares compounds with M1 agonist; Fluo-4 calcium fluorescence, agonist mode; actives lie on both sides; fluorescence change (max-min) at 10 µM; hit rate 19% among 1,700;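 active means fluorescence change differs from the solvent-only DMSO control mean at a set confidence level in both duplicate runs; inconclusive means differs from solvent-only control mean in just one of two runs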;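 further: an EC20 dose of acetylcholine follows compound addition during the same imaging run; raw fluorescence intensity difference in instrument units with no normalization to controls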
M4 agonist ctr: agonist activity at rat M4 receptor, confirmation, counter-screen for M1 allosteric modulator project, cell-based, agonist mode; AID 1741, 2009; CHO M4/Gqi5 cells, Fluo-4 calcium fluorescence; actives lie on both sides; shares compounds with M1 agonist; hit rate 9% among 1,700; fluorescence change (max-min) at 10 µM;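 active means fluorescence change differing from the plate's solvent-only control wells at 99.7% confidence in both duplicates, whether higher or lower; inconclusive means differs from solvent controls in only one of two duplicates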
* marks the source's active call; other numbers are inactive results; ? = inconclusive; . = no result shown. Rows were chosen to be rich in hits. Some 7.9% of all compounds tested hit in one or more screens of this group.

SMILES	HER2 expr 66K	Cav3 T inh	M1 agonist	PLAP activator	M1 antag	M1 agonist conf	M4 agonist ctr
CCOC(=O)C1CCCN(C(=O)Cc2ccc(Cl)cc2)C1 (centres undefined)	.	-1.12	.	1	.	.	.
Cc1ccc(C)c(N2CCN(C(=O)CCNC(=O)Cn3ccc4ccccc4c3=O)CC2)c1	90.4	-2.16	0.0611	1.1	-0.74	.	.
O=C(C1CC1)N1CCc2cc(Br)cc(S(=O)(=O)N3CCOCC3)c21	.	1.67	3.01*	1	0.0762	-4.84	-19.6
CCCOC(=O)c1ccc(OCC(O)Cn2c(C)nc3ccccc32)cc1 (centres undefined)	101.8	.	5.69*	1.2	-0.289	?	-84.5
CC(=O)C1=C(C)NC(SCC(=O)c2ccccc2)=C(C#N)C1CC(C)C (centres undefined)	145.6	-1.07	-0.145	1.2	-0.0242	.	.
O=S(=O)(NC1CCCCC1)c1ccc(Cl)s1	115.2	-0.0806	0.219	1.2	-0.437	.	.
C#Cc1ccc([C@@H]2C=C(C(=O)O)O[C@H](OCC)[C@H]2CCCO)cc1	.	1.07	.	.	.	.	.
CN1C(=O)CC(N2CCN(c3ccc(Cl)c(Cl)c3)CC2)C1=O (centres undefined)	171.4	-0.101	-0.713	1.4	0.732	.	.
Cc1ccc(Cl)cc1N1CCN(C(=O)Cn2ccc3ccccc3c2=O)CC1	83.8	-2.69	8.75*	1.1	-0.0472	3.71	-26.1
Cc1cccc(-n2c(C)nc3c(cnn3-c3ccc(F)cc3)c2=O)c1	83.9	-0.215	9.38*	1.1	-0.745	-4.18	?
CS(=O)(=O)N(CC(=O)N/N=C/c1cccs1)c1cccc(Cl)c1Cl	.	-1.63	.	1.1	.	.	.
COC(=O)c1ccc(C(=O)OC)c(NC(=O)COC(=O)C23CC4CC(CC(O)(C4)C2)C3)c1	106.2	1.5	5.32*	1.5	-1.69	-6.22	-21.9
Cn1c(-c2ccc3c(c2)OCO3)cnc1N	43.8	0.301	0.516	1.1	-0.517	.	.
COCCNC(=O)C(C#N)c1nc2ccccc2nc1N1CCCCCC1 (centres undefined)	96.2	.	0.178	1.2	-0.154	.	.
COc1cccc(CNC(=O)C2CCC(CNS(=O)(=O)c3cccc4nsnc34)CC2)c1 (centres undefined)	.	0.464	.	1.4	.	.	.
COc1ccccc1NC(=O)CN(Cc1ccco1)C(=O)c1ccc(-n2nc(C)cc2C)cc1	83.0	-0.0248	5.87*	1.5	0.177	-17.1	?
COc1ccc(OC)c(S(=O)(=O)N2CCC(C(=O)Nc3cccc(C(F)(F)F)c3)CC2)c1	43.9	-9.29*	4.39*	1.3	-0.725	-12.1	-12.3
Brc1cnn(-c2nc(N3CCOCC3)nc(N3CCOCC3)n2)c1	131.5	.	0.884	.	-0.376	.	.
CC(c1ccccc1)N1C(=O)c2ccccc2C1O (centres undefined)	.	0.243	.	0.8	.	.	.
Cc1ccc(C2(c3ccc(C)cc3)CC2C(=O)Nc2ccc([N+](=O)[O-])cc2O)cc1 (centres undefined)	.	-1.93	.	1.1	.	.	.
Cc1sc(NC(=O)CSc2nnc(COc3ccccc3)n2C)c(C#N)c1C	102.6	-0.733	2.39*	1	-0.168	?	-51.3
COc1ccc(-n2c(C)nc3c(cnn3-c3ccc(Cl)cc3)c2=O)cc1	129.3	-0.0117	4.14*	1	-0.695	-9.64	-53.2
O=C(NCc1ccccc1)c1ccc(S(=O)(=O)N2CCCc3ccccc32)cc1	.	-3.48	.	0.9	.	.	.
CC(=O)c1ccc(NC(=O)N2CCN(c3cccc(Cl)c3)CC2)cc1	118.6	-0.522	5.15*	1.1	-2.8*	?	-27.8
COC(=O)C(C)n1cnc2c(cnn2-c2ccc(Cl)cc2)c1=O (centres undefined)	124.3	0.698	4.63*	0.8	-0.169	-5.04	-42.6
COC(=O)c1cccc(NC(=O)CSc2nnc(COc3ccc(C#N)cc3)n2-c2ccccc2)c1	73.3	0.973	3.57*	0.9	-0.114	?	-48.6
